# CHX counter – counter-screen for Shiga toxin inhibitors: cycloheximide protein synthesis inhibition; AID 2314; 300,000 compounds, 12% hits; max response, %; cell reporter, cycloheximide protein synthesis inhibition counterscreen; in the data active = max response mostly above about 13%, no sharp cut-off; inactive = mostly below about 14%; also: read at 38.3 µM for the half of the compounds with a filed dose; 0% is about no effect
# RE007 growth inh – less growth of the S. pombe RE007 Vpr strain; S. pombe RE007 Vpr strain, BacTiter-Glo ATP luminescence, 24 h; Potency, µM (highest dose often 92.2 µM), for inactives: top-dose activity change, negative = less growth, hits mostly inhibitors; 360,000 compounds, 0.21% hits; AID 651644; active = well fitted falling curve with a large enough effect; inconclusive = small, poorly fitted or top-dose-only effect; inactive = no such curve, though single readings can be large or run the other way; also: potency is read from the fitted curve at half-maximal effect; % is scaled to controls: 0 for no effect and ±100 for the full control effect; nearly all actives have a fitted effect of over 50% in size
#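 Fission yeast strain RE007, carrying one chromosomally integrated HIV-1 vpr copy, was seeded at OD 0.01 in PMG+AL medium with 23 nL pinned compound. After 24 h at 30 °C and 99% humidity, viability was read by BacTiter-Glo luminescence.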
# LmPK inh – LmPK (Leishmania mexicana) enzyme inhibition. Q27686. purified LmPK, Kinase-Glo ATP luminescence, 1 h. Potency, µM (top dose mostly 57.5 µM), without a hit: at the top dose activity change, negative = inhibition, usual class: inhibitors. 290,000 compounds, 0.37% hits; also: potency is read from the fitted curve at half-maximal effect; % is scaled to controls: 0 for no effect and ±100 for the full control effect
# Target sequence (Q27686 whole entry, looked up): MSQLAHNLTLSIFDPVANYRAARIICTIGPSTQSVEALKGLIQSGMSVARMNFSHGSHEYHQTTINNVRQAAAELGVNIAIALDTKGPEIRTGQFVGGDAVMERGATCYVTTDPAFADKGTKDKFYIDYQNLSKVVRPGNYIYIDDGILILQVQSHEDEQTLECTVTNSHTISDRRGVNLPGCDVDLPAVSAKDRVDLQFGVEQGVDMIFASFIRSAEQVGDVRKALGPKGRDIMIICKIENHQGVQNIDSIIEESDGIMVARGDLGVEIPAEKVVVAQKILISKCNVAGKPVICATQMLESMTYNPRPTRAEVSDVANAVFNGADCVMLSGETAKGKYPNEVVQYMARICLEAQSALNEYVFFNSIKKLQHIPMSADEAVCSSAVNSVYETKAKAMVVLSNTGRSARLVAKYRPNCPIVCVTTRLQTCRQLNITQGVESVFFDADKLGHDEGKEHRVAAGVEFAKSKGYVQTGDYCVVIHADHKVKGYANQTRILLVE
#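 In 50 mM imidazole pH 7.2 with 7 mM MgCl2, LmPK (0.1 nM) turned over PEP (0.5 mM) and ADP (0.1 mM) for 1 h at room temperature. Luciferase read-out of ATP.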
# TbPYK inhibitor – blocks Trypanosoma brucei pyruvate kinase; Q57TT1; TbPYK enzyme, Kinase-Glo Plus ATP luminescence, 45 min; Potency, µM (highest dose often 76.8 µM), for the others: top-dose activity, negative = inhibition, most hits filed as inhibitors; 410,000 compounds, 0.12% hits; also: potency is read from the fitted curve at half-maximal effect; % is scaled to controls: 0 for no effect and ±100 for the full control effect; nearly all actives have a fitted effect of over 50% in size
#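 TbPYK + substrate in 50 mM TEA pH 7.2, 100 mM KCl, 10 mM MgCl2, 0.05% BSA, 0.01% Tween-20; cpd pinned; ADP 130 uM final; 45 min RT; Kinase-Glo Plus 10 min; luminescence endpoint.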
# Giardia FBPA inh – inhibitors of Giardia lamblia fructose-1,6-bisphosphate aldolase; AID 2451; purified Giardia FBPA; 290,000 compounds, 0.71% hits; Potency, µM (titrated, usually from 59.6 µM), for the others: at the top dose activity, negative = inhibition, usual class: inhibitors; also: potency is read from the fitted curve at half-maximal effect; % is scaled to controls: 0 for no effect and ±100 for the full control effect; nearly all actives have a fitted effect of over 55% in size
#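 Giardia FBPA (40 nM reagent) was preincubated 10 min at RT with compound (up to 57.5 uM final), then substrate plus GAPDH/TPI/NAD/arsenate coupling system with diaphorase/resazurin was added; resorufin fluorescence (525/598 nm) was read after 20 min.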
# Shiga inhibitor – inhibitors of Shiga toxin in Vero cells; inhibition, % at 38.7 µM; 290,000 compounds, 9.2% hits; Vero cells, Shiga toxin protein synthesis inhibition reporter; in the data active = inhibition mostly above about 28%, no sharp cut-off; inactive = mostly below about 43%; also: 0% is about no effect
# The depositor's hits bear a star; ? = inconclusive; nt = not tested or not shown; [ ] = dose if it differs, or a comment. Many of the other results were omitted from the sample, so hits are more common in it than they were. Unless noted, calls follow the shape of the dose curve; as a rule, active = well fitted curve in the direction sought with a large enough effect; inconclusive = small, poorly fitted or top-dose-only effect, or another doubt; inactive = no such curve, though single readings can be large; an effect the other way counts as inactive or inconclusive.
SMILES,CHX counter,RE007 growth inh,LmPK inh,TbPYK inhibitor,Giardia FBPA inh,Shiga inhibitor
Cc1ccnc(NC(=S)NC(=O)/C=C/c2ccccc2)c1,32*,-6%,-2%,1%,-5%,61*
O=C(Nc1ccc(Cl)cc1)Nc1cnccn1,27*,1%,-4%,6%,1%,26
Cc1nc(NC(=O)c2ccccc2)sc1-c1csc(Nc2ccc(C(=O)O)cc2)n1,10*,3%,-16%,-7%,-19%,2
O=C(Nc1ccccn1)c1ccc2ccccc2c1O,40*,?,-2%,-5%,?,66*
COc1cccc(NC(=O)CN(c2cccc(C(F)(F)F)c2)S(C)(=O)=O)c1,3,12%,4%,0%,-7%,-26
CCOc1ccc(NC(=S)N2CCN(S(=O)(=O)c3ccc(OC)cc3)CC2)cc1,-1,5%,7%,2%,6%,9
CC(C)n1nc(C(=O)OCn2nnc3ccccc3c2=O)c2ccccc2c1=O,-4,3%,0%,-4%,14%,-9
CCCCN1C(=O)C(=O)c2cc(Cl)ccc21,nt,30%,nt,0%,nt,nt
CC(Cc1c[nH]c2ccccc12)C(=O)NCc1ccco1 (configuration not stated),6,-4%,-5%,0%,10%,23
Cc1c(C(=O)N(C)C2CCCCC2)sc2nc3ccc(N)cc3n12,31*,nt,nt,nt,-15%,43*
Cc1ccc(OCc2ccc(-c3nc(C#N)c(N4CCC(C)CC4)o3)o2)cc1,nt,nt,nt,0%,nt,nt
CCOc1ccc2nc(N3C(=O)/C(=C/c4ccc(Cl)cc4)NC3=S)sc2c1,13*,-9%,2%,3%,6%,2
Fc1ccc2nc3[nH]c4ccccc4c3nc2c1,44*,-17%,-13%,0%,-11%,62*
CCC(C)c1ccc(NC(=O)c2cccs2)cc1 (configuration not stated),30*,-9%,-9%,-11%,-9%,59*
O=C1c2ccccc2C(=O)N1CCC(=O)N1CCCc2ccccc21,34*,-18%,2%,-4%,6%,65
O=C(COc1ccc(Cl)cc1Cl)N(c1ccccn1)C1CCCCC1,30*,5%,2%,1%,4%,32
CN(C)c1ccc(C(=O)c2ccc(N(C)C)cc2)cc1,17*,1%,-2%,0%,-6%,40
Cc1cc(C)cc(Oc2coc3c(CN4CCN(C)CC4)c(O)ccc3c2=O)c1,nt,nt,nt,-2%,nt,nt
O=C(O)CCc1ccc(-c2ccccc2)n1-c1cccc(Br)c1,nt,nt,nt,-10%,nt,nt
CCNc1ncc2nc(C)c(=O)n(C[C@H]3CCCO3)c2n1,nt,nt,nt,nt,3%,nt
COc1ccccc1-c1ccc2ncnc(NCCN3CCOCC3)c2c1,nt,nt,nt,nt,0%,nt
CN(C)S(=O)(=O)c1cccc(C(=O)OCC(=O)NC2CCCc3ccccc32)c1 (configuration not stated),7,4%,2%,-1%,3%,-3
Cc1c(C(=O)Nc2ccncc2)sc2nc(-c3ccc(F)cc3)cn12,17*,-11%,-5%,-12%,-20%,24
CN(C(=O)c1ccc2c(c1)SC1=NS(=O)(=O)CCN12)C(c1ccccc1)c1ccccc1,11,24%,3%,-9%,0%,-15
Cc1cc(=O)oc2cc(OCc3nnc(-c4ccccc4Br)o3)ccc12,-3,11%,2%,27%,0%,-14
SMILES,CHX counter,RE007 growth inh,LmPK inh,TbPYK inhibitor,Giardia FBPA inh,Shiga inhibitor
O=C(c1cc(-c2cccc(Cl)c2)on1)N1CCOCC1,25*,5%,-5%,5%,-6%,137*
CC1CCCN(C(=O)Cn2nnc(-c3ccccc3F)n2)C1 (configuration not stated),39*,-17%,3%,-4%,-4%,49*
Cc1ccccc1CN1C(=O)c2ccccc2S(=O)(=O)c2ccc(C(=O)OCC3CCCO3)cc21 (configuration not stated),nt,nt,nt,-1%,nt,nt
COc1ccc(CN2CN(S(=O)(=O)c3ccccc3)c3nc4ccccc4nc32)cc1,33*,16%,0%,-1%,-14%,112*
O=C1/C(=C/c2cccc(Cl)c2)SC(=S)N1CCC(=O)N1CCCCC1CCO (configuration not stated),15,-6%,-7%,-4%,nt,26
COc1ccc(S(=O)(=O)N2CCN(C(=O)c3ccc4ccccc4n3)CC2)cc1,nt,-3%,nt,3%,nt,nt
c1ccc(-c2csc(N3CCSCC3)n2)cc1,44*,7%,-1%,?,-2%,90*
CCC1COC(c2cccn2Cc2ccc(Cl)cc2)=N1 (configuration not stated),12,4%,-4%[11.5 µM],5%,-7%,-1
CCCCn1c(N)c(N(CC(C)C)C(=O)CCN2C(=O)C3CC=CCC3C2=O)c(=O)[nH]c1=O (configuration not stated),nt,-4%,nt,4%,nt,nt
COc1cc(O)c(C(=O)CC(=O)c2ccncc2)c(OC)c1,nt,11%,nt,-3%,nt,nt
Cc1nc(C(=O)Nc2ccccc2)sc1C(=O)Nc1ccccc1,40*,-29%,-8%,-12%,-13%,79*
O=[N+]([O-])c1ccc(C23CC4CC(CC(O)(C4)C2)C3)cc1,39*,nt,0%,nt,5%,63*
O=C(CSCc1ccccc1)N/N=C/c1cc2c(cc1Br)OCO2,-3,-22%,0%,-1%,6%,-6
Cc1cccc(-n2ncc3c(NCc4cccs4)ncnc32)c1,23*,11%,3%,3%,-17%,114*
Cc1ccccc1CNC(=O)Cc1ccc(NC(=O)N2CCCCc3ccccc32)cc1,nt,nt,nt,-1%,nt,nt
COC(=O)c1ccc(C(NC(=O)OCc2ccccc2)/C(C)=C/[C@@H](C)C(=O)NCCc2c[nH]c3ccc(OC)cc23)cc1 (some centres not stated),nt,nt,nt,nt,-2%,nt
Cc1cc(F)ccc1NC(=O)C1CCCO1 (configuration not stated),2,-5%,-2%,-1%,4%,-16
CCOC(=O)c1c(NC(NC(=O)C(C)C)C(Cl)(Cl)Cl)sc2c1CCC2 (configuration not stated),15*,6%,0%,6%,-2%,35
Cc1cc(C(=O)COC(=O)c2ccc(O)cc2)c(C)n1CC1CCCO1 (configuration not stated),59*,20%,-2%,-16%,13%,107*
Cc1ccc(/C=C/C(=O)Nc2nc3ccccc3[nH]2)cc1,37*,-5%,-5%,10%,13%,35*
COc1ccc(C(=O)Nc2ccc(C(=O)Nc3cccc(C)c3)cc2)cc1,-2,1%,1%,12%,nt,-4
Cc1ccc(-n2nc(C)c3c2OC(N)=C(C#N)C3c2ccoc2)cc1 (configuration not stated),25*,-9%,15%,-3%,-11%,52
Brc1ccc(Cn2c(-c3ccc(Br)o3)nc3ccccc32)o1,18*,9%,-5%,-1%,-28%,22
CCCn1c(=O)c(C(=O)N/N=C/c2ccccc2F)c(O)c2ccccc21,13*,-3%,-3%,-5%,8%,30
CCOC(=O)C1CCN(C(=O)c2ccc3c(c2)sc2nc(-c4ccccc4)cn23)CC1,nt,nt,nt,-4%,nt,nt

# Screens: PubChem, National Center for Advancing Translational Sciences (NCATS)
